According to publication PMC5540273 (PLoS ONE, 2017):

Assays:
Conditions in all cases: concentration: 1 μM, replicates: in singlicate; n = 1
[1] = tested on: ERN1
[2] = tested on: T1, FAK
T1 construct: gene PTK2

[3] = tested on: FER
[4] = tested on: FES
[5] = tested on: FGFR1
[6] = tested on: FGFR2
[7] = tested on: FGFR3
[8] = tested on: FGFR4
[9] = tested on: FGR
[10] = tested on: FLT1
[11] = tested on: FLT3-autoinhibited
[12] = tested on: FLT3
[13] = tested on: FLT4
[14] = tested on: FRK
[15] = tested on: FYN
[16] = tested on: GAK
[17] = tested on: T2, GCN2(Kin.Dom.2,S808G)
T2 construct: gene EIF2AK4

[18] = tested on: GRK1
[19] = tested on: T3, GRK2
T3 construct: gene ADRBK1

[20] = tested on: T4, GRK3
T4 construct: gene ADRBK2
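Further: KINOMEscan kinase panel screen.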

SMILES	%Inh [1]	%Inh [2]	%Inh [3]	%Inh [4]	%Inh [5]	%Inh [6]	%Inh [7]	%Inh [8]	%Inh [9]	%Inh [10]	%Inh [11]	%Inh [12]	%Inh [13]	%Inh [14]	%Inh [15]	%Inh [16]	%Inh [17]	%Inh [18]	%Inh [19]	%Inh [20]
CSc1ccc(-c2cc3ncnc(SCC(=O)O)c3s2)cc1	0%	0%	10%	9%	5%	0%	0%	0%	23%	2%	0%	0%	0%	16%	4%	0%	0%	0%	0%	13%
COc1cc2c(cc1OC[C@@H](O)CO)ncc1c3ccc(C#N)cc3[nH]c21	0%	0%	0%	8%	0%	0%	0%	0%	30%	0%	90%	97.5%	7%	0%	0%	98.9%	82%	16%	13%	0%
COc1ccc(S(=O)(=O)NC2CCN(c3cc(C)nc(Nc4cccc(C#N)c4)n3)CC2)cc1.O=C(O)C(F)(F)F [GSK1653539]	4%	0%	23%	12%	0%	0%	21%	0%	33%	12%	0%	0%	2%	0%	0%	0%	0%	0%	0%	0%
O=c1cc(N2CCOCC2)nc2n(Cc3cccc(F)c3)ccn12 [GSK2297430]	0%	0%	24%	9%	6%	0%	14%	1%	32%	42%	0%	24%	9%	8%	1%	14%	0%	0%	0%	0%
[2H]C([2H])(c1cccc(C(F)(F)F)c1C)n1ccn2c(=O)nc(N3CCOCC3)cc12 [GSK2336394]	0%	0%	33%	0%	7%	16%	14%	5%	12%	22%	0%	12%	3%	6%	44%	0%	0%	0%	0%	20%
CCc1ccnc(/C=C/c2n[nH]c3cc(Sc4ccccc4C(=O)NC)ccc23)c1	0%	14%	0%	0%	84%	87%	83%	11%	86%	100%	7%	19%	99.9%	17%	0%	0%	18%	2%	18%	7%
CC(C)Oc1ccc2c(-c3ccnc(Nc4ccc(N5CCN(C)CC5)cc4)n3)cnn2n1 [GW696155]	62%	0%	22%	15%	15%	1%	12%	0%	57%	59%	70%	98.3%	30%	41%	53%	96.3%	100%	5%	0%	48%
Cn1cc(-c2ccc3c(c2)CCN3C(=O)Cc2ccccc2Cl)c2c(N)ncnc21 [GSK2608885]	37%	42%	64%	22%	59%	82%	43%	15%	99%	98.8%	20%	99.3%	99.8%	97.9%	97.1%	33%	81%	0%	0%	0%
Cc1nnc(-c2ccc3ncc(-c4ccc(S(C)=O)cc4)n3c2)o1 (centres unmarked)	10%	0%	0%	4%	0%	0%	0%	0%	0%	0%	20%	4%	6%	29%	10%	9%	0%	9%	43%	0%
CN(C(=O)c1ccc(-c2cc(-c3c[nH]nc3-c3ccccn3)ccn2)cc1)C1CCOCC1 [GW810083]	2%	0%	0%	14%	4%	0%	0%	0%	0%	41%	0%	8%	0%	6%	1%	9%	2%	10%	18%	18%
